Measurements: PubChem BioAssay AID743361 (Molecular Libraries Program, Specialized Chemistry Center, …, 2014)
Unmarked numbers belong to inactive results. Activity calls are given as the source filed them. How the calls were made is not given here.

Experiment: Rhodamine 123 quenching counterscreen activity, dose response, counter-screen for mtPTP inhibitor project, biochemical, dry powder samples, uHTS hits, fluorescence (AID 743361)
Conditions: Rhodamine 123 fluorescence quenching counterscreen, cell-free

| SMILES | IC50 |
| --- | --- |
| CC(C)C1CCN(CCCC(=O)c2ccc(Br)cc2)CC1 | 64.6 µM (active) |
| O=C(Nc1cc(Cl)ccc1F)c1cc(-c2cccc(O)c2)on1 | > 100 µM |
| O=C(Nc1ccc(CN2CCCCC2)cc1)c1ccc(Cl)c(OCc2ccccc2)c1 | 28.2 µM (active) |
| Cc1ccc(-c2cc(C(=O)Nc3cccc(Cl)c3)no2)cc1 | > 100 µM |
| COc1ccc(Cl)cc1C(=O)Nc1ccc(CCN2CCN(C)CC2)cc1 | > 100 µM |
| COc1ccc(Cl)cc1C(=O)Nc1ccccc1 | > 100 µM |
| O=C(Nc1ccc(CN2CCCCC2)cc1)c1cccc(OCc2ccccc2)c1 | 55.4 µM (active) |
| O=C(Nc1cc(Cl)ccc1Cl)c1cc(-c2cccc(O)c2)on1 | 38.7 µM (active) |
| COc1ccc(Cl)cc1S(=O)(=O)Nc1ccc(N2CCN(C)CC2)cc1 | > 100 µM |
| COc1ccc(Cl)cc1S(=O)(=O)Nc1ccc(CCN2CCN(C)CC2)cc1 | > 100 µM |
| COc1cccc(-c2cc(C(=O)Nc3cc(Cl)ccc3C)no2)c1 | > 100 µM |
| CN1CCN(Cc2ccc(NS(=O)(=O)c3cccc(Cl)c3)cc2)CC1 | > 100 µM |
| O=C(Nc1ccc(CN2CCCCC2)cc1)c1cc(Cl)ccc1O | > 100 µM |
| O=C(Nc1ccc(N2CCCCC2)cc1)c1cccc(OCc2ccccc2)c1 | > 100 µM |
| COc1ccc(Cl)c(C(=O)Nc2cccc(CN3CCN(C(=O)OC(C)(C)C)CC3)c2)c1 | > 100 µM |
| Cc1ccc(NC(=O)c2cc(-c3cccc(O)c3)on2)cc1Cl | > 100 µM |

| SMILES | IC50 |
| --- | --- |
| Cc1cc(NC(=O)c2cc(-c3ccc(F)cc3)on2)no1 | > 100 µM |
| CN1CCN(c2ccc(NS(=O)(=O)c3cccc(Cl)c3)cc2)CC1 | > 100 µM |
| CCN(CC)c1ccc(NC(=O)c2ccc(OC)c(Cl)c2)cc1 | > 100 µM |
| CN1CCN(c2ccc(NS(=O)(=O)c3ccc(F)c(Cl)c3)cc2)CC1 | > 100 µM |
| COc1ccc(Cl)c(C(=O)Nc2ccc(CCN3CCOCC3)cc2)c1 | > 100 µM |
| O=S(=O)(Nc1ccc(CCN2CCCCC2)cc1)c1cc(Cl)cc(Cl)c1 | > 100 µM |
| COc1ccc(Cl)c(C(=O)Nc2ccc(CCN3CCN(C)CC3)cc2)c1 | > 100 µM |
| C[C@@H]1CCC[C@H](C)N1CCCC(=O)c1ccc(Br)cc1 | > 100 µM |
| COc1ccc(Cl)cc1S(=O)(=O)Nc1ccc(CN2CCN(C)CC2)cc1 | > 100 µM |
| COc1ccc(Cl)cc1C(=O)Nc1ccc(CN2CCOCC2)cc1 | > 100 µM |
| COc1ccc(Cl)c(C(=O)Nc2ccc(CCN3CCCCC3)cc2)c1 | > 100 µM |
| Cc1ccc(Cl)cc1NC(=O)c1cc(-c2cccc(O)c2)on1 | > 100 µM |
| COc1ccc(Cl)cc1C(=O)Nc1ccc(N(C)C)cc1 | > 100 µM |
| COc1c(Cl)cccc1NC(=O)c1cc(-c2cccc(O)c2)on1 | > 100 µM |
| O=C(Nc1cccc(Cl)c1Cl)c1cc(-c2cccc(O)c2)on1 | > 100 µM |
